Source: PubChem BioAssay
Calls of active or inactive are those of the source.

Assays:
[1] = compound effects on lung adenocarcinoma cell viability – A549, calcein-AM fluorescence, 48 h, basal, profiling panel (AID 1162); settings: higher = more signal
[2] = compound effects on differentiated 3T3-L1 adipocyte viability – cell-based, 3T3-L1 adipocytes, calcein-AM fluorescence, 48 h, basal, profiling panel (AID 1163); settings: 3T3-L1 adipocytes viability, higher = more signal
[3] = compound effects on hepatocellular carcinoma cell viability – HepG2, calcein-AM fluorescence, 48 h, basal, profiling panel (AID 1164); settings: higher = more signal
[4] = compound effects on multiple myeloma cell viability – MM1S, calcein-AM fluorescence, 48 h, basal, profiling panel (AID 1165); settings: higher = more signal;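 note: viability of MM1S multiple myeloma cells under basal unstimulated conditions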
[5] = calcein-AM signal in unstimulated myeloma cells – cell-based, calcein-AM fluorescence, 48 h, PK04 Diversity Set, profiling panel (AID 1166); settings: RPMI8226 myeloma viability, higher = more signal;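 note: cells grown under basal conditions without added stimulus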
[6] = JC-1 mitochondrial signal, unstimulated HepG2 cells – cell-based, JC-1 fluorescence, 24 h, 100 nL compound, profiling panel (AID 1167); settings: HepG2 mitochondrial potential, higher = more signal
[7] = JC-1 mitochondrial signal, unstimulated adipocytes – cell-based, JC-1 fluorescence, 3T3-L1 adipocytes, 24 h, 100 nL compound, profiling panel (AID 1168); settings: JC-1 mitochondrial fluorescence, higher = more signal, called active from +8 up or from −8 down
[8] = JC-1 mitochondrial signal, unstimulated myeloma cells – cell-based, JC-1 fluorescence, RPMI8226, 24 h, 100 nL compound, profiling panel (AID 1169); settings: JC-1 mitochondrial potential fluorescence, higher = more signal
[9] = JC-1 mitochondrial signal, unstimulated MM1S myeloma – cell-based, JC-1 fluorescence, 24 h, 100 nL compound, profiling panel (AID 1170); settings: MM1S mitochondrial potential, higher = more signal
[10] = resazurin metabolic signal in A549 cells – cell-based, resazurin fluorescence, 24 h, PK04 Diversity Set, profiling panel (AID 1171); settings: A549 viability, higher = more signal, called active from +8 up or from −8 down
Note: test concentration not given here.

Row | SMILES | z-score [1] | z-score [2] | z-score [3] | z-score [4] | z-score [5] | z-score [6] | z-score [7] | z-score [8] | z-score [9] | z-score [10]
1 | [N-]=[N+]=NCc1ccccc1[C@@H]1OC(c2ccc(OCCCO)cc2)=N[C@]1(Cc1ccccc1N=[N+]=[N-])C(=O)N1CCOCC1 | 0.328 | -0.259 | -0.761 | -1.48 | -2.62 | -0.516 | -1.06 (inactive) | -1.02 | -1.42 | -0.867 (inactive)
2 | O=C1O[C@H](c2ccccc2)[C@H](c2ccccc2)N2[C@H]1[C@@H](C(=O)Nc1nc3ccccc3s1)[C@]1(C(=O)Nc3ccc(C#CC4(O)CCCCCC4)cc31)[C@H]2c1ccc(OCCO)cc1 | -0.128 | 1.45 | -0.318 | -1.89 | -2 | -3.77 | -0.727 (inactive) | -1.22 | -1.41 | 0.634 (inactive)
3 | CCOC(=O)[C@H]1C/C=C/C[C@H](C(=O)OCC)C(=O)O[C@H]2[C@@H](OC)O[C@H](CO)[C@@H](OC(=O)Nc3cccc(F)c3)[C@@H]2OC1=O | -3.9 | -0.502 | -5.19 | -3.3 | -4.16 | -3.56 | 1.84 (inactive) | -0.959 | -1.99 | -5.95 (inactive)
4 | C=CCOC(=O)[C@H]1[C@@H]2C(=O)O[C@@H](c3ccccc3)[C@@H](c3ccccc3)N2[C@@H](c2ccc(OCCOC(=O)[C@H]3C[C@H]4C(=O)N5CCC[C@H]5C(=O)N4[C@H]3c3ccc(O)cc3)cc2)[C@]12C(=O)Nc1ccccc12 | -0.45 | 1.46 | 0.226 | -0.0596 | -0.653 | -1.37 | 1.22 (inactive) | -0.515 | -0.857 | 0.315 (inactive)
5 | C=CCOC(=O)[C@H]1[C@@H]2C(=O)O[C@@H](c3ccccc3)[C@@H](c3ccccc3)N2[C@@H](c2ccc(OCCOC(=O)[C@@H]3C[C@@H]4C(=O)N5CCC[C@H]5C(=O)N4[C@@H]3c3cccc(OCCO)c3)cc2)[C@]12C(=O)Nc1ccccc12 | -0.0865 | 1.05 | -0.786 | -0.423 | 0.107 | -1.41 | -0.0892 (inactive) | -0.737 | -0.421 | -1.65 (inactive)
6 | COCC(=C=CC[C@@H](O)c1ccccc1OCCO)C[C@@H](O)c1cc(Cl)cc(Cl)c1O | 0.14 | -0.407 | 0.0467 | -3.32 | -3.44 | -2.21 | -1.69 (inactive) | -0.881 | -1.15 | -0.106 (inactive)
7 | CCN(CC)c1ccc(N2CC=CC34O[C@@H]5/C=C\CCCOC(=O)C5[C@H]3C(=O)N(CCO)[C@@H]4C2=O)cc1 (stereo not given in full) | 1.05 | 0.327 | 0.0797 | 0.727 | -0.509 | -0.451 | -0.381 (inactive) | -0.814 | -0.245 | -1.8 (inactive)
8 | COC(=O)c1c(CC[C@@H](CO)NC(=O)N2CCC[C@H]2Cn2cc(-c3ccccn3)nn2)oc(C(C)=O)c1C(=O)OC | -0.204 | 1 | -1.02 | 0.208 | 1.18 | -0.443 | -0.922 (inactive) | 0.859 | -0.475 | 0.133 (inactive)
9 | [N-]=[N+]=NCc1ccccc1[C@@H]1OC(c2ccc(OCCCO)cc2)=N[C@]1(CCS(=O)(=O)c1ccccc1)C(=O)NCc1ccccc1 | -0.137 | 1.09 | 0.0616 | -0.158 | -1.04 | -0.0428 | 0.0135 (inactive) | -0.143 | -0.979 | 0.201 (inactive)
10 | O=C1O[C@@H](c2ccccc2)[C@@H](c2ccccc2)N2[C@@H](c3ccccc3OCCO)[C@]3(C(=O)Nc4ccc(C#CC5=CCCCC5)cc43)[C@@H](C(=O)Nc3nc4ccccc4s3)[C@H]12 | -1.36 | 0.608 | -0.786 | -2.8 | -2.88 | -2.9 | -0.353 (inactive) | -1.05 | -1.42 | -0.301 (inactive)
11 | COCCOC(=O)N1C(=O)[C@@]2(c3cc(C#CCCO)ccc31)[C@H](C(=O)N1CCN(c3ncccn3)CC1)[C@H]1C(=O)O[C@H](c3ccccc3)[C@H](c3ccccc3)N1[C@@H]2c1ccccc1OCCO | 0.703 | 0.701 | -0.51 | 0.135 | -0.192 | 0.107 | 0.675 (inactive) | -0.324 | -1.15 | 1.79 (inactive)
12 | COC(=O)[C@@]1(Cc2ccccc2)[C@H]2c3cc(C(=O)N4CCCC4)n(CC4CC4)c3C[C@H]2CN1C(=O)c1ccccc1 | -1.46 | 0.643 | -0.303 | -0.39 | -2.15 | 1.51 | -1.77 (inactive) | -0.516 | -0.569 | -1.51 (inactive)
13 | COCCOC(=O)N1C(=O)[C@@]2(c3ccccc31)[C@H](c1ccccc1OCCO)N1[C@H](c3ccccc3)[C@H](c3ccccc3)OC(=O)[C@H]1[C@@H]2C(=O)Nc1nc2ccccc2s1 | -0.331 | 0.0264 | -0.271 | -1.39 | -1.54 | -1.51 | 1.79 (inactive) | -1.01 | -1.33 | -1.02 (inactive)
14 | COC(=O)[C@@]1(Cc2ccccc2)[C@H]2c3cc(C(=O)N4CCCC4)n(Cc4cccc5ccccc45)c3C[C@H]2CN1C(=O)c1ccccc1 | -0.692 | -0.57 | -0.824 | -1.42 | -3.92 | 1.04 | -2.12 (inactive) | -0.784 | -1.74 | -1.19 (inactive)
15 | CC(C)(C)OC(=O)CC[C@@]1(C(=O)NCCN2CCOCC2)N=C(c2ccc(OCCCO)cc2)O[C@@H]1c1ccccc1N=[N+]=[N-] | 1.2 | 0.698 | 1.33 | -0.849 | -0.187 | 0.749 | 1.66 (inactive) | -0.993 | -0.339 | -0.492 (inactive)
16 | CC[C@@H]1C=C(C(=O)O)[C@H](c2ccco2)N1S(=O)(=O)c1ccc(C)cc1 | -0.364 | -0.538 | 0.186 | -0.019 | -0.29 | -0.0247 | -1.25 (inactive) | 0.604 | -1.26 | -0.68 (inactive)
17 | CN1C(=O)C2C=CC(C(O)C3CCCCC3)N(Nc3ccc([N+](=O)[O-])cc3[N+](=O)[O-])C2C1=O (stereo not given) | -0.798 | -0.156 | -0.905 | -0.193 | -0.849 | -1.18 | -0.299 (inactive) | 0.464 | 0.314 | 0.421 (inactive)
18 | Cc1ccc(S[C@]2(C(=O)NC(C)C)CC(=O)N(Cc3ccccc3Cl)[C@@H]2c2ccc(CO)cc2I)cc1 | -0.0542 | -0.05 | -0.125 | -2.71 | -1.58 | -1.08 | -0.443 (inactive) | -0.195 | -1.6 | 1.11 (inactive)
19 | Cc1ccc(S[C@]2(C(=O)NCCN3CCOCC3)CC(=O)N(Cc3ccccc3)[C@@H]2c2ccc(CO)cc2I)cc1 | -0.242 | 1.1 | -0.705 | -2.08 | -2.5 | 0.119 | -0.688 (inactive) | -0.383 | -2.44 | 0.394 (inactive)
20 | CC(C)C[C@@H]1NC(=O)[C@H]2C[C@@H](C(=O)NCCCCCCN(C)C)[C@@H](c3ccc(O)cc3)N2C1=O | -1.06 | -0.0009 | -0.59 | 0.235 | -1.28 | -0.438 | 0.186 (inactive) | 0.664 | -0.601 | -0.743 (inactive)
21 | COC(=O)[C@@]1(Cc2ccc(F)cc2)[C@H]2c3cc(C(=O)N4CCCC4)n(Cc4ccc(C)o4)c3C[C@H]2CN1C(=O)c1ccccc1 | -0.981 | 0.681 | -0.498 | -2.99 | -3.74 | 2.32 | 0.096 (inactive) | -0.486 | -2.84 | -0.72 (inactive)
22 | COc1ccc(CCNC(=O)[C@@]2(Sc3ccc(C)cc3)CC(=O)N(C3CCCCC3)[C@@H]2c2ccc(CO)cc2I)cc1 | 1.06 | -0.475 | -0.242 | -2.14 | -2.93 | -0.836 | -0.792 (inactive) | -0.632 | -1.33 | 1.11 (inactive)
23 | O=C1NC(=O)C2C1C=CC(C(O)Cc1ccccc1)N2Nc1ccc(Cl)cc1Cl (stereo not given) | 0.447 | -0.0852 | -1.57 | -0.988 | -0.388 | -1.73 | -0.00872 (inactive) | -0.371 | -0.375 | -0.519 (inactive)
24 | COCCOC(=O)N1C(=O)[C@@]2(c3ccccc31)[C@H](c1ccc(O)cc1)N1[C@H](c3ccccc3)[C@H](c3ccccc3)OC(=O)[C@H]1[C@@H]2C(=O)NC[C@H](O)c1ccccc1 | 0.205 | 1.15 | 0.311 | -0.534 | -1.99 | -1.02 | -0.184 (inactive) | 0.266 | -0.142 | -1.1 (inactive)
25 | Cc1ccc(S[C@]2(C(=O)NCCN3CCOCC3)CC(=O)N(Cc3ccccc3Cl)[C@@H]2c2ccc(CO)cc2)cc1 | 0.263 | 1.03 | -0.0334 | 0.368 | -1.77 | 0.482 | -0.41 (inactive) | -0.168 | -1.17 | 1.05 (inactive)
26 | C=CC[C@]12N=C(c3ccc(OCCCO)cc3)O[C@H]1c1ccccc1N(Cc1ccccc1)C2=O | -0.739 | -0.082 | -0.957 | -3.44 | -3.83 | -0.433 | 2.12 (inactive) | -0.982 | -2.48 | -1.48 (inactive)
27 | O=C(NCc1ccccc1)[C@@H]1c2ccccc2C(=O)N(CC23CC4CC(CC(C4)C2)C3)[C@H]1c1ccc(CO)cc1 | 0.449 | -0.475 | 0.57 | -0.708 | -0.896 | 0.362 | -0.924 (inactive) | -0.136 | -0.711 | -0.471 (inactive)
28 | C=CCC(OC(C)=O)[C@@H]1[C@@H](N(Cc2ccc(-c3cccc(C(F)(F)F)c3)o2)C(=O)Cc2ccc(F)cc2)c2cc(OCCCO)ccc2N1C(=O)Cc1ccc(OC)cc1 (stereo not given in full) | 1.31 | 1.16 | 0.892 | -0.394 | 0.274 | 2.87 | 0.649 (inactive) | -0.386 | -0.195 | 0.555 (inactive)
29 | C=C(CCCC)C(=O)CC[C@H](OC(=O)c1cccnc1)c1ccccc1OCCO | 0.414 | 1.54 | -0.664 | -3.22 | -1.65 | 0.663 | -0.916 (inactive) | -0.587 | -0.491 | 1.1 (inactive)
30 | CCCCCN1CC=CC23O[C@@H]4/C=C\CCCOC(=O)C4[C@H]2C(=O)N(CCCO)[C@@H]3C1=O (stereo not given in full) | -0.335 | 1.65 | -0.495 | 0.759 | 0.424 | -0.472 | -0.0755 (inactive) | 0.362 | 0.286 | 0.937 (inactive)
